Measurements from PubChem BioAssay AID1159580 (chemical genetic matrix, 2015).
Out of some 5,500 compounds screened, about 2,000 (36%) were called active. Another 18% or so got no clear call; they are omitted. Rule as the data show it: active = normalized growth mostly below about 0.91 (no sharp cut-off); inconclusive = no clear call, values can overlap the other calls; inactive = mostly above about 0.92. Some of the results follow.

Test: chemical genetic growth profiling, strain panel (AID 1159580);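 also: tested at 20 µM; growth read once vehicle control cultures reached saturation at 30 °C; 1 = growth at the plate median or of vehicle wells; lower values mean less growth of the strain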
Conditions: growth OD

Measured: normalized growth

O=C1C=CC(=O)c2c(O)cccc21
inactive: S. cerevisiae deletion strains, locus YJR043C, strain POL32, active compounds read low 1.01 | S. cerevisiae deletion strains, locus YJR066W, strain TOR1, active compounds read low 0.894 | S. cerevisiae deletion strains, locus YKL009W, strain mrt4, active compounds read low 0.934 | S. cerevisiae deletion strains, locus YKL068W, active compounds read low 0.982 | S. cerevisiae deletion strains, locus YKL085W, strain MDH1 (second series), active compounds read low 0.97 | S. cerevisiae deletion strains, locus YKL085W, strain MDH1, active compounds read low 0.97 | S. cerevisiae deletion strains, locus YKL160W, strain elf1, active compounds read low 1 | S. cerevisiae deletion strains, locus YKL190W, strain CNB1, active compounds read low 0.986 | S. cerevisiae deletion strains, locus YKR001C, strain vps1, active compounds read low 0.938 | S. cerevisiae deletion strains, locus YKR026C, strain gcn3, active compounds read low 0.983 | S. cerevisiae deletion strains, locus YKR091W, strain srl3, active compounds read low 0.983 | S. cerevisiae deletion strains, locus YLL001W, strain dnm1, active compounds read low 0.968 | S. cerevisiae deletion strains, locus YLL026W, active compounds read low 1.01 | S. cerevisiae deletion strains, locus YLL041C, strain sdh2, active compounds read low 1 | S. cerevisiae deletion strains, locus YLR027C, strain aat2, active compounds read low 0.984 | S. cerevisiae deletion strains, locus YLR039C, strain RIC1, active compounds read low 0.699 | S. cerevisiae deletion strains, locus YLR058C, strain SHM2, active compounds read low 0.947 | S. cerevisiae deletion strains, locus YLR102C, strain apc9, active compounds read low 0.989 | S. cerevisiae deletion strains, locus YLR113W, strain HOG1, active compounds read low 0.922 | S. cerevisiae deletion strains, locus YLR221C, strain rsa3, active compounds read low 0.947 | S. cerevisiae deletion strains, locus YLR258W, strain gsy2, active compounds read low 0.979 | S. cerevisiae deletion strains, locus YLR262C, strain YPT6, active compounds read low 0.731 | S. cerevisiae deletion strains, locus YLR268W, strain sec22, active compounds read low 0.995 | S. cerevisiae deletion strains, locus YLR330W, strain CHS5, active compounds read low 1 | S. cerevisiae deletion strains, locus YLR342W, strain FKS1 (second series), active compounds read low 0.967 | S. cerevisiae deletion strains, locus YLR342W, strain FKS1, active compounds read low 0.986 | S. cerevisiae deletion strains, locus YLR357W, strain rsc2, active compounds read low 0.964 | S. cerevisiae deletion strains, locus YLR370C, strain arc18, active compounds read low 0.979 | S. cerevisiae deletion strains, locus YLR384C, strain iki3, active compounds read low 0.957 | S. cerevisiae deletion strains, locus YLR418C, strain cdc73, active compounds read low 0.885 | S. cerevisiae deletion strains, locus YML016C, strain PPZ1, active compounds read low 0.975 | S. cerevisiae deletion strains, locus YML032C, strain rad52, active compounds read low 0.915 | S. cerevisiae deletion strains, locus YML120C, strain ndi1, active compounds read low 0.987 | S. cerevisiae deletion strains, locus YML124C, strain tub3, active compounds read low 0.993 | S. cerevisiae deletion strains, locus YMR058W, strain fet3, active compounds read low 0.983 | S. cerevisiae deletion strains, locus YMR078C, strain ctf18, active compounds read low 0.986 | S. cerevisiae deletion strains, locus YMR125W, strain sto1, active compounds read low 0.991 | S. cerevisiae deletion strains, locus YMR129W, active compounds read low 1.03 | S. cerevisiae deletion strains, locus YMR205C, strain PFK2, active compounds read low 0.91 | S. cerevisiae deletion strains, locus YMR223W, strain ubp8, active compounds read low 0.966 | S. cerevisiae deletion strains, locus YMR231W, strain pep5, active compounds read low 0.975 | S. cerevisiae deletion strains, locus YMR307W, strain GAS1, active compounds read low 0.944 | S. cerevisiae deletion strains, locus YNL067W, strain RPL9B, active compounds read low 0.979 | S. cerevisiae deletion strains, locus YNL153C, strain GIM3, active compounds read low 0.964 | S. cerevisiae deletion strains, locus YNL183C, strain NPR1, active compounds read low 0.932 | S. cerevisiae deletion strains, locus YNL209W, strain ssb2, active compounds read low 0.983 | S. cerevisiae deletion strains, locus YNL233W, strain BNI4, active compounds read low 0.996 | S. cerevisiae deletion strains, locus YNL248C, strain rpa49, active compounds read low 1.08 | S. cerevisiae deletion strains, locus YNL250W, strain rad50, active compounds read low 0.987 | S. cerevisiae deletion strains, locus YNL271C, strain bni1, active compounds read low 0.982 | S. cerevisiae deletion strains, locus YNL298W, strain CLA4, active compounds read low 0.998 | S. cerevisiae deletion strains, locus YNL307C, strain MCK1, active compounds read low 0.994 | S. cerevisiae deletion strains, locus YNL322C, strain KRE1 (second series), active compounds read low 1.01 | S. cerevisiae deletion strains, locus YNR049C, strain mso1, active compounds read low 0.993 | S. cerevisiae deletion strains, locus YNR052C, strain pop2, active compounds read low 1.01 | S. cerevisiae deletion strains, locus YOL012C, strain htz1 1.06 | S. cerevisiae deletion strains, locus YOL147C, strain pex11, active compounds read low 0.994 | S. cerevisiae deletion strains, locus YOR001W, strain rrp6, active compounds read low 0.966 | S. cerevisiae deletion strains, locus YOR061W, strain CKA2, active compounds read low 0.947 | S. cerevisiae deletion strains, locus YOR069W, strain VPS5, active compounds read low 0.981 | S. cerevisiae deletion strains, locus YOR070C, strain gyp1, active compounds read low 0.993 | S. cerevisiae deletion strains, locus YOR080W, strain dia2, active compounds read low 0.971 | S. cerevisiae deletion strains, locus YOR083W, strain WHI5, active compounds read low 0.99 | S. cerevisiae deletion strains, locus YOR106W, strain vam3, active compounds read low 0.91 | S. cerevisiae deletion strains, locus YOR136W, strain idh2, active compounds read low 0.993 | S. cerevisiae deletion strains, locus YOR144C, strain elg1, active compounds read low 0.988 | S. cerevisiae deletion strains, locus YOR184W, strain ser1, active compounds read low 0.984 | S. cerevisiae deletion strains, locus YOR231W, strain MKK1, active compounds read low 0.964 | S. cerevisiae deletion strains, locus YOR265W, strain rbl2, active compounds read low 0.966 | S. cerevisiae deletion strains, locus YOR290C, strain snf2, active compounds read low 0.989 | S. cerevisiae deletion strains, locus YOR316C, strain cot1, active compounds read low 0.99 | S. cerevisiae deletion strains, locus YPL051W, strain arl3, active compounds read low 0.97 | S. cerevisiae deletion strains, locus YPL078C, strain atp4, active compounds read low 0.974 | S. cerevisiae deletion strains, locus YPL106C, strain sse1, active compounds read low 0.881 | S. cerevisiae deletion strains, locus YPL240C, strain hsp82, active compounds read low 0.973 | S. cerevisiae deletion strains, locus YPL241C, strain CIN2, active compounds read low 0.987 | S. cerevisiae deletion strains, locus YPL256C, strain CLN2, active compounds read low 0.94 | S. cerevisiae deletion strains, locus YPR119W, strain clb2, active compounds read low 0.992 | S. cerevisiae deletion strains, locus YPR141C, strain kar3, active compounds read low 0.982 | S. cerevisiae deletion strains, locus YPR163C, strain tif3, active compounds read low 1.01 | S. cerevisiae deletion strains, locus YPR167C, strain met16, active compounds read low 1 | S. cerevisiae deletion strains, strain wtn01, active compounds read low 1.04 | S. cerevisiae strains, strain wild type, active compounds read low 0.987
active: S. cerevisiae deletion strains, locus YLR262C, strain YPT6 (second series), active compounds read low 0.727 | S. cerevisiae deletion strains, locus YLR320W, strain mms22, active compounds read low 0.851 | S. cerevisiae deletion strains, locus YNL071W, strain lat1, active compounds read low 0.897 | S. cerevisiae deletion strains, locus YOR270C, strain vph1, active compounds read low 0.775
